Assays:
Experiment in all cases: HT-SELEX; 20 mM HEPES pH 7, 140 mM KCl, 5 mM NaCl, 1 mM K2HPO4, 2 mM MgSO4, 100 uM EGTA, ZnSO4, 0.1% Tween20; room temperature, 1 h; high values mean tight binding
Details in all cases: protein: ivt; tags: eGFP (N-terminal); dsDNA, one strand shown
ZNF721 full-length = ZNF721 full-length (Homo sapiens, UniProt Q8TF20-2 1-923)
How it was run: (§1)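 Tagged transcription factor, expressed in HEK293 lysate or cell-free extract as a full-length protein or DNA-binding-domain fragment, was held on beads. It bound a randomized 40-base DNA library during 1 h at room temperature in low-stringency HEPES/KCl buffer with Tween20. Eluted DNA went through successive PCR cycles and Illumina sequencing of ~3 million 60 bp reads per sample. A higher relative k-mer count in the selected reads denotes tighter binding.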

ZNF721 DBD1 = ZNF721 DBD1 (Homo sapiens, UniProt Q8TF20-2 29-461)
How it was run: as §1

ZNF721 DBD2 = ZNF721 DBD2 (Homo sapiens, UniProt Q8TF20-2 395-923)
How it was run: as §1

ZNF721 DBD2, sequence (Q8TF20 383-911): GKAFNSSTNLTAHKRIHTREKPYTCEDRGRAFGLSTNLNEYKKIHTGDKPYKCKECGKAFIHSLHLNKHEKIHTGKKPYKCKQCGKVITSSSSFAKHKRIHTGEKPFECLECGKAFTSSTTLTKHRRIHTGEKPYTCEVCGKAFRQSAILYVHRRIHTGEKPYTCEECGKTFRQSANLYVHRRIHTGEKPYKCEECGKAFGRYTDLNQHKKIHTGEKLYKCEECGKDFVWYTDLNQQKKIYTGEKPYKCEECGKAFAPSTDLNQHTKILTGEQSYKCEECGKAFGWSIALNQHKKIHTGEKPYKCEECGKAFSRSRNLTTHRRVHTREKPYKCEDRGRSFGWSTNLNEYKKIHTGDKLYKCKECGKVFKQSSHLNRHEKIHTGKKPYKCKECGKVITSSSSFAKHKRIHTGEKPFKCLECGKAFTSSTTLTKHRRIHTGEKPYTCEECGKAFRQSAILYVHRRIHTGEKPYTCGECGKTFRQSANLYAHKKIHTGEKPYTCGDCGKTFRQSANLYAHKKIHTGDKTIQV
ZNF721 full-length, sequence (Q8TF20 other isoform, or with tags, fused parts or gaps): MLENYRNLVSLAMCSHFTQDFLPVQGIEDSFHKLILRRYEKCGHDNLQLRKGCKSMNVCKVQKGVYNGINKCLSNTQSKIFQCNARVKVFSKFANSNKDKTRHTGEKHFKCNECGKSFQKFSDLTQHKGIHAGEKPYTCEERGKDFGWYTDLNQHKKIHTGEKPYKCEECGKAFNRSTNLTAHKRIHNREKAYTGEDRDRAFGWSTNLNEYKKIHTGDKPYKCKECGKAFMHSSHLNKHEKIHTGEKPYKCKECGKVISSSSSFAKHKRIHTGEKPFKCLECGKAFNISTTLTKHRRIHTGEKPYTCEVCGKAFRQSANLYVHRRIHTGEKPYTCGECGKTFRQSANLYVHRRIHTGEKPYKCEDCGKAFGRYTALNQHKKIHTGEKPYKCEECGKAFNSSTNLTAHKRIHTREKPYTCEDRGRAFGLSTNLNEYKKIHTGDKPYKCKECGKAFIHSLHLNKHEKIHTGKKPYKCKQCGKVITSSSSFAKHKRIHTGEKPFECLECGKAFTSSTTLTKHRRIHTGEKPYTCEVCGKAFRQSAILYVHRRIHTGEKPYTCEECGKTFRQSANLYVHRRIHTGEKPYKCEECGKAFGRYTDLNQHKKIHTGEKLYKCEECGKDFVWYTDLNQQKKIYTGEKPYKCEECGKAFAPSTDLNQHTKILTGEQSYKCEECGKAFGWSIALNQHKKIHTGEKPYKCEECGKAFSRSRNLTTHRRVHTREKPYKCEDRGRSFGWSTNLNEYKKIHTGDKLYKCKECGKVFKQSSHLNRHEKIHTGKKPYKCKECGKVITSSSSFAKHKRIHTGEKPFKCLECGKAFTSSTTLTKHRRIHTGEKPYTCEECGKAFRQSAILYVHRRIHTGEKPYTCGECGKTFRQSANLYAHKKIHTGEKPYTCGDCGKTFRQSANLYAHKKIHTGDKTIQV
ZNF721 DBD1, sequence (Q8TF20 17-449): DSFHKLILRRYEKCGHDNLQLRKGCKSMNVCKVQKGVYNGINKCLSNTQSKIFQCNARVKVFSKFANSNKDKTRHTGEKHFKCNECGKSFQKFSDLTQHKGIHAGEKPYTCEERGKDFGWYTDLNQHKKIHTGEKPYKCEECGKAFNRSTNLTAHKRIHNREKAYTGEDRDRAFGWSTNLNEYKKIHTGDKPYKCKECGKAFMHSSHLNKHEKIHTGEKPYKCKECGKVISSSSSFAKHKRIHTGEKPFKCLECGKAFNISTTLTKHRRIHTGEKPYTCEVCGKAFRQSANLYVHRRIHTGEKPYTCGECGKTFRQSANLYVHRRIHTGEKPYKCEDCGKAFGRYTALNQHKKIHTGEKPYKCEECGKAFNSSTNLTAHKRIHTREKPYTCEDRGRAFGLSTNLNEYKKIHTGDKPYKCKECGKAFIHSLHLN

| Sequence | binding signal (ZNF721 full-length) [relative 10-mer count] | binding signal (ZNF721 DBD1) [relative 10-mer count] | binding signal (ZNF721 DBD2) [relative 10-mer count] |
| --- | --- | --- | --- |
| CCCCTCCTCC | 0.154 | 0.00794 | 0.00515 |
| AAAAAAAGGC | 0.162 | 0.00225 | 0.117 |
| ACCCCACCCT | 0.104 | 0.005 | 0.00372 |
| CCCCTCGCCC | 0.161 | 0.00665 | 0.00372 |
| CCCCCACCAA | 0.115 | 0.00431 | 0.00443 |
| AAACAAGCAG | 0.212 | 0.00908 | 0.149 |
| CCCACGCCCC | 0.233 | 0.00729 | 0.00384 |
| CCTCCACCCC | 0.263 | 0.0117 | 0.00455 |
| CCACACCCCA | 0.124 | 0.00472 | 0.00503 |
| CCCCAGCCCC | 0.202 | 0.0083 | 0.0018 |
| AAGGCATACC | 0.13 | 0.00183 | 0.114 |
| CCGCCCGCCC | 0.136 | 0.00495 | 0.00192 |
| CCCGCCCTCC | 0.158 | 0.00803 | 0.0018 |
| ACCCACCCCT | 0.134 | 0.00541 | 0.00324 |
| AAAAAGCATA | 0.182 | 0.0303 | 0.0372 |
| AGGCAACACT | 0.174 | 0.00697 | 0.391 |
| AAGCATACCC | 0.253 | 0.076 | 0.0243 |
| CCTCCACCAC | 0.116 | 0.00564 | 0.00923 |
| AGCGTCTCCA | 0.271 | 0.0472 | 0.388 |
| GCCCCCCCCA | 0.107 | 0.00261 | 0.00348 |
| ACCCGCCCCA | 0.109 | 0.00307 | 0.0012 |
| GAAAAAAAGC | 0.29 | 0.0712 | 0.0678 |
| CCTCCCCCCA | 0.18 | 0.00761 | 0.0036 |
| CCCCCCGCAC | 0.115 | 0.00372 | 0.00348 |

| Sequence | binding signal (ZNF721 full-length) [relative 10-mer count] | binding signal (ZNF721 DBD1) [relative 10-mer count] | binding signal (ZNF721 DBD2) [relative 10-mer count] |
| --- | --- | --- | --- |
| CTCCCCCCAC | 0.148 | 0.00794 | 0.00419 |
| CCCACCCCAC | 0.354 | 0.0155 | 0.00863 |
| AGGATACCCT | 0.106 | 0.00527 | 0.171 |
| AAAAAAAGGT | 0.117 | 0.00583 | 0.0857 |
| CCCATCCCCC | 0.185 | 0.00716 | 0.00312 |
| CACACCCACC | 0.135 | 0.00651 | 0.00695 |
| CCCCGCACCC | 0.179 | 0.00812 | 0.00252 |
| CGCCACCCAC | 0.123 | 0.0056 | 0.00372 |
| AACAAAAAAG | 0.106 | 0.00927 | 0.0439 |
| CCCCCTCCCC | 0.331 | 0.0149 | 0.00455 |
| CCCCGCCCCG | 0.144 | 0.00486 | 0.00348 |
| CCCCACCCCG | 0.186 | 0.00784 | 0.00384 |
| CCCCCGCCCC | 0.312 | 0.0117 | 0.00372 |
| AAAAAAAGAG | 0.126 | 0.00949 | 0.0578 |
| AAAAGCGTAC | 0.118 | 0.0294 | 0.0176 |
| CCCCCACCCC | 0.44 | 0.0205 | 0.00276 |
| CCCAAACCCC | 0.109 | 0.00298 | 0.00168 |
| AAGCGTCTCC | 0.163 | 0.084 | 0.0107 |
| GGGTGGGTGA | 0.104 | 0.00505 | 0.0012 |
| CCCCCACACC | 0.231 | 0.00821 | 0.00779 |
| CCGCCACCCC | 0.307 | 0.0102 | 0.0018 |
| AGGATACACT | 0.17 | 0.0907 | 0.116 |
| ACCACCACCC | 0.189 | 0.00679 | 0.00611 |
| CCCCGCCGCC | 0.175 | 0.00541 | 0.0012 |

| Sequence | binding signal (ZNF721 full-length) [relative 10-mer count] | binding signal (ZNF721 DBD1) [relative 10-mer count] | binding signal (ZNF721 DBD2) [relative 10-mer count] |
| --- | --- | --- | --- |
| CATACCCAAA | 0.103 | 0.00583 | 0.0665 |
| CACCCCCAAC | 0.118 | 0.00514 | 0.0114 |
| GCCCCCCACC | 0.171 | 0.00693 | 0.00455 |
| CTCCTCCCCC | 0.119 | 0.00633 | 0.00216 |
| CCACCCCCGA | 0.104 | 0.00298 | 0.00264 |
| CCACAAAAAA | 0.125 | 0.00615 | 0.0663 |
| CCCCCCAGCC | 0.118 | 0.00505 | 0.00228 |
| AAAAAGCTCA | 0.112 | 0.0408 | 0.00407 |
| CACGCCCCAC | 0.11 | 0.00326 | 0.00455 |
| CCCCACCGCC | 0.28 | 0.0114 | 0.00635 |
| CCCACCCCCG | 0.214 | 0.00771 | 0.00264 |
| GCCACCCACC | 0.147 | 0.00605 | 0.00312 |
| GTGGGGTGGA | 0.103 | 0.00573 | 0.00539 |
| CCCGCCCCGC | 0.154 | 0.00518 | 0.00144 |
| CCCCACCATC | 0.111 | 0.00477 | 0.00563 |
| CCCTGCCCCC | 0.166 | 0.00642 | 0.00264 |
| AGCCCACCCC | 0.12 | 0.00583 | 0.0209 |
| ATGGGGTGGG | 0.125 | 0.00477 | 0.00551 |
| CACCGCCCCC | 0.171 | 0.00803 | 0.003 |
| CATCCCACCC | 0.138 | 0.00527 | 0.00563 |
| CCCACTCCCC | 0.155 | 0.00656 | 0.00372 |
| CCCCCGCCAC | 0.176 | 0.00679 | 0.0036 |
| CCACCCTCAC | 0.103 | 0.00427 | 0.00791 |
| AGTGTTTCCA | 0.13 | 0.0113 | 0.284 |

| Sequence | binding signal (ZNF721 full-length) [relative 10-mer count] | binding signal (ZNF721 DBD1) [relative 10-mer count] | binding signal (ZNF721 DBD2) [relative 10-mer count] |
| --- | --- | --- | --- |
| AAAAGCAGCC | 0.136 | 0.00261 | 0.112 |
| AGGTGGGGGG | 0.157 | 0.0067 | 0.00527 |
| GCCCTCCCCC | 0.163 | 0.00716 | 0.00911 |
| ACCACCCCCA | 0.142 | 0.00505 | 0.00204 |
| ACCCCGCCAC | 0.107 | 0.00482 | 0.00264 |
| CATCCCCCCC | 0.123 | 0.00463 | 0.00635 |
| ACGCCCACCC | 0.129 | 0.00486 | 0.00587 |
| GCCCACCCCA | 0.142 | 0.00505 | 0.00971 |
| CCCACCCCAG | 0.114 | 0.00321 | 0.00156 |
| ACCACCCCAC | 0.201 | 0.0072 | 0.00479 |
| CCCCCCACAC | 0.17 | 0.00656 | 0.00671 |
| CCACCCCTCC | 0.209 | 0.0108 | 0.00491 |
| CCTCACCCCC | 0.156 | 0.00683 | 0.0018 |
| GGGTGGGGGA | 0.208 | 0.00885 | 0.00443 |
| ACAAAAAAAG | 0.12 | 0.0121 | 0.0533 |
| CCGCCCCCTC | 0.128 | 0.00573 | 0.00324 |
| CACCCCGACC | 0.113 | 0.00335 | 0.00216 |
| GCGTACCCTA | 0.111 | 0.0263 | 0.0775 |
| CCCCCCCGCC | 0.204 | 0.00706 | 0.00276 |
| GGGGCGGGGA | 0.131 | 0.00633 | 0.00264 |
| CCCACCCTCA | 0.114 | 0.00573 | 0.00971 |
